# Compound activity deposited in PubChem BioAssay by The Scripps Research Institute Molecular Screening Center.
# LYPLA1 counter = LYPLA1 (human) inhibition in PME1 counter-screen | actives 0.16% (n = 320,000) | recombinant LYPLA1, FP-Rh probe fluorescence polarization | O75608 | AID 2174 | inhibition, % at 5.9 µM;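 active = inhibition above the mean of all tested compounds plus 3 SD, set per campaign, cut at about 14% in these data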;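 also: inhibitors block serine hydrolase probe labeling of LYPLA1 so polarization falls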
# Target sequence (O75608 whole entry, looked up): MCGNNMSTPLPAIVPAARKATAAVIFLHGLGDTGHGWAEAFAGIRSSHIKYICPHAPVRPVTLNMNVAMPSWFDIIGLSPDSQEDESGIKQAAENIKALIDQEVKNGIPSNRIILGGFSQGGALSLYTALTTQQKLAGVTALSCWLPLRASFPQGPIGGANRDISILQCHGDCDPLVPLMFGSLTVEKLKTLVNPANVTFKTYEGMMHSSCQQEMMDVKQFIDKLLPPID
# PAFAH1B3 inh = inhibitors of human PAFAH1B3 | recombinant PAFAH1B3, FP-rhodamine probe, fluorescence polarization | inhibition, % at 3.39 µM | actives 0.28% (n = 340,000) | AID 492972 | Q15102;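 active = inhibition above the screen-wide average of all tested compounds plus 3 SD, cut at about 25% in these data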
# pPAFAH inh = pPAFAH (human) enzyme inhibition; actives 1.5% (n = 330,000); inhibition, % at 3.39 µM; Q13093; recombinant pPAFAH, FP-rhodamine probe fluorescence polarization; AID 463082;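 active = inhibition above the mean inhibition across the screen plus 3 SD, cut at about 25% in these data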;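 also: inhibitors block binding of the rhodamine activity-based probe so polarization drops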
# LYPLA2 counter = LYPLA2 (human) inhibition in PME1 counter-screen; O95372; recombinant LYPLA2, FP-Rh probe fluorescence polarization; inhibition, % at 5.9 µM; actives 0.38% (n = 320,000); AID 2177;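 active = inhibition above the screen-wide mean plus 3 SD, limit set per campaign, cut at about 26% in these data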
# PAFAH1B2 inh = inhibitors of human PAFAH1B2; P68402; actives 1.2% (n = 340,000); recombinant PAFAH1B2, FP-rhodamine activity probe, fluorescence polarization; AID 492953; inhibition, % at 3.39 µM;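 active = inhibition above the mean of all tested compounds plus 3 SD, cut at about 24% in these data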
# Target sequence (P68402 whole entry, looked up): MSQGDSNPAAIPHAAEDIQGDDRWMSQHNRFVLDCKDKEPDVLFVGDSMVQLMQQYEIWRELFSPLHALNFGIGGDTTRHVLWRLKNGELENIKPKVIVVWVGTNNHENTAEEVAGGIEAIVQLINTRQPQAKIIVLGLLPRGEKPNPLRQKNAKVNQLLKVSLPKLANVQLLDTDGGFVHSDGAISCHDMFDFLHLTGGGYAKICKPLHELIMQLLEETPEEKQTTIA
# PAFAH2 FP inh = inhibitors of human PAFAH2. Q99487. recombinant PAFAH2, FP-rhodamine activity probe, fluorescence polarization. inhibition, % at 3.39 µM. actives 0.99% (n = 340,000);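 active = inhibition above the mean over all tested compounds plus 3 SD, cut at about 30% in these data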;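 also: inhibitors block probe labeling of enzyme so polarization drops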
# PAFAH2 FP conf = PAFAH2 (human) inhibition, confirmed; shares compounds with PAFAH2 FP inh; recombinant PAFAH2, FP-rhodamine activity probe, fluorescence polarization; inhibition, % at 3.39 µM; actives 65% (n = 2,300);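 active = mean inhibition over three repeats above a set limit taken from the earlier primary screen, cut at about 30% in these data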;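 also: inhibitor blocks binding of rhodamine activity probe so polarization falls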
# Numbers stand for hits; . = inactive; / = not tested or not shown. Compounds with a hit are over-represented: about 2.9% of the library has one in this group of screens.
SMILES,LYPLA1 counter,PAFAH1B3 inh,pPAFAH inh,LYPLA2 counter,PAFAH1B2 inh,PAFAH2 FP inh,PAFAH2 FP conf
CSCCC(NC(=O)c1ccc([N+](=O)[O-])cc1Cl)C(=O)OCC(=O)NC1CCCC(C)C1C (stereo unspecified),.,.,.,.,.,33,.
COc1ccc(C(=O)c2sc(NC(C)C)nc2N)cc1OC,.,.,.,.,.,.,/
Cc1ccc(C(=O)OCC(=O)NC2CC2)s1,/,.,.,/,.,70,55
N=C1/C(=C/c2ccc(OCc3ccccc3F)cc2)C(=O)N=C2SC(CC(=O)N3CCOCC3)=NN12,.,.,.,.,.,.,/
CN(C(=O)C1CCCN(S(=O)(=O)c2cccc([N+](=O)[O-])c2)C1)C1CCS(=O)(=O)C1 (stereo unspecified),.,.,.,.,.,.,/
CCOc1cc2c3c(c1)C(C)=CC(C)(C)N3C(=O)C2=O,.,.,.,.,.,.,/
CCOC(=O)CC1C(=O)NCCN1C(=O)c1cccc(C(F)(F)F)c1 (stereo unspecified),.,.,.,.,.,.,/
Cc1ccsc1C(=O)OCC(=O)NC1CC1,/,.,.,/,.,33,.
CCCCOc1ccc(OC(=O)c2cccnc2)cc1,.,.,.,.,.,.,/
CC(=O)NC(CC(=O)NC1CCCCC1)c1ccccc1 (stereo unspecified),.,.,.,.,.,.,/
NS(=O)(=O)c1cccc(NS(=O)(=O)c2ccc(/C=C/C(=O)OCC(=O)c3ccccc3)cc2)c1,.,.,.,.,.,58,49
COc1ccc(Cl)cc1NS(=O)(=O)c1ccc(OC)c(OC)c1,.,.,.,.,.,.,/
Cc1ccc(Cn2nc(C)c(C(=O)NCC(c3cccs3)N3CCOCC3)c2Cl)cc1 (stereo unspecified),.,.,.,.,.,.,/
Cc1cc2c(NC(=O)Nc3ccc(C(C)(C)C)cc3)cccc2nn1,.,.,.,.,.,.,/
O=C(OCc1nc(-c2ccccc2Cl)no1)c1ccco1,.,.,.,.,.,42,41
CC(=O)Nc1ccc(C(=O)OCC(=O)Nc2c(F)cccc2F)cc1,.,.,.,.,.,50,38
Cc1cc(C(=O)OCC(=O)NC(C)c2ccc(F)cc2)c(C)o1 (stereo unspecified),.,.,.,.,.,48,34
O=S(=O)(O)c1cccc2cccc(Nc3ccccc3)c12,.,.,.,.,.,31,.
CC1CCc2sc(C(=O)OCC(=O)NCc3ccc(F)cc3)cc2C1 (stereo unspecified),.,.,.,.,.,46,40
CNS(=O)(=O)c1cccc(C(=O)OCC(=O)Nc2ccc(OC)cc2[N+](=O)[O-])c1,.,.,.,.,.,31,.
COc1cc2nc3occc3c(OC)c2cc1OC,.,.,.,.,.,.,/
CCc1ccc2oc(=O)cc(CN3CCN(Cc4ccccc4)CC3)c2c1,.,.,.,.,.,.,/
CCCn1c(C)cc(/C=C(\C#N)C(=O)OCC(=O)Nc2cccc(OC)c2)c1C,.,.,.,.,.,54,60
CC1CCCC(NC(=O)COC(=O)/C=C/c2ccco2)C1C (stereo unspecified),.,.,.,.,.,86,79
CCOC(=O)c1c(S(=O)(=O)NCC2CCN(Cc3cccc(F)c3)CC2)c(C)n(C)c1C,.,.,.,.,.,.,/
SMILES,LYPLA1 counter,PAFAH1B3 inh,pPAFAH inh,LYPLA2 counter,PAFAH1B2 inh,PAFAH2 FP inh,PAFAH2 FP conf
O=[N+]([O-])c1cc2c(cc1CN1CCN(CCOCCO)CC1)OCO2,.,.,.,.,.,.,/
CCOc1c(Cl)cc(CNC(C)(C)CC(C)(C)C)cc1OC,.,.,.,.,.,.,/
O=C(Nc1cc(S(=O)(=O)N2CCOCC2)ccc1N1CCOCC1)c1cc(=O)[nH]c2ccccc12,.,.,.,.,.,.,/
O=C(COC(=O)c1ccc(Cl)c(S(=O)(=O)N2CCCC2)c1)NC1CCCCC1,.,.,.,.,.,36,.
O=C(COC(=O)/C=C/c1ccccc1)NC1CCCCCC1,/,.,/,/,.,89,82
COC(=O)c1sccc1NC(=O)CSc1ccccc1N,.,.,.,.,.,.,/
O=C(COC(=O)c1ccc(F)c(S(=O)(=O)N2CCOCC2)c1)Nc1ccc2c(c1)OCO2,/,.,/,/,.,78,65
CS(=O)(=O)Oc1ccc(/C=C2\C(=N)N3N=C(CC(=O)N4CCOCC4)SC3=NC2=O)cc1Cl,.,.,.,.,.,.,/
CC(C)c1cc(Br)ccc1OCCCN1C(=O)NC(C)(C)C1=O,.,.,.,.,.,.,/
Cc1cccc(C)c1NC(=O)CN1CCN(C(=O)CN2C(=O)NC3(CCCCC3C)C2=O)CC1 (stereo unspecified),/,.,/,/,.,.,/
CC(NC(=O)COC(=O)c1c[nH]c2ccccc12)c1ccccc1 (stereo unspecified),/,.,.,/,.,55,52
COc1ccc(N2CCN(S(=O)(=O)CCNC(=O)c3ccc4c(c3)OCO4)CC2)cc1,.,.,.,.,.,.,/
O=C(Nc1nc(-c2ccccc2)cs1)NC1CCCCC1,.,.,.,.,.,30,.
CN(C)c1ccc(C(=O)OCC(=O)NCC2CCCO2)cc1 (stereo unspecified),.,.,.,.,.,62,56
CCCn1c(C)cc(/C=C(\C#N)C(=O)OCC(=O)Nc2cccc(S(N)(=O)=O)c2)c1C,.,.,.,.,.,34,.
Cc1ccc(C)c(NC(=O)COC(=O)c2ccc3c(c2)OCCO3)c1,.,.,.,.,.,53,61
O=c1oc(/C=C/c2ccco2)nc2sc3c(c12)CCC3,.,.,.,.,.,55,.
CN(C)c1ccc(/C=N/NC(=O)c2ccnn2C)cc1,.,.,.,.,.,.,/
CC1CCCC(NC(=O)COC(=O)/C=C/c2ccc([N+](=O)[O-])cc2)C1C (stereo unspecified),/,.,.,/,.,62,.
O=C(COC(=O)c1ccc(F)cc1)NCCc1ccc(F)cc1,.,.,.,.,.,36,.
Cc1nn(Cc2noc(C(=O)NCCc3ccccn3)n2)c(C)c1Br,.,.,.,.,.,.,/
CN(C)c1ccc(C(=O)OCC(=O)Nc2ccc(N3CCOCC3)cc2)cc1,.,.,.,.,.,49,35
CCOc1ccc(C(=O)OCC(=O)NCCCc2ccccc2)cc1,.,.,.,.,.,55,35
Cc1sc(NC(=O)c2cc(-c3ccc(Cl)cc3)nc3ccccc23)c(C(N)=O)c1C,.,.,.,.,.,.,/
O=C(COc1ccc([N+](=O)[O-])cc1)N(C1CCCCC1)C1CCS(=O)(=O)C1 (stereo unspecified),.,.,.,.,.,.,/
Cc1cc(NC(=O)C2CCCN(S(=O)(=O)c3c(C)noc3C)C2)n[nH]1 (stereo unspecified),.,.,.,.,.,.,/
O=C(CSc1ncn[nH]1)NCCc1ccccc1,.,.,.,.,.,.,/
O=C(O)CCc1nc(-c2ccccc2Cl)no1,.,.,.,.,.,.,/
CCN(CC)S(=O)(=O)c1ccc2c(c1)nc(CCC(=O)OCC(=O)Nc1c(F)cccc1F)n2C,.,.,.,.,.,49,46
